The source of these data is PubChem BioAssay (NCI).

This is part of a sample that, as a whole, favours compounds with a hit. Of some 83,000 tested, about 20% had one in any assay.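 Compound tested at a single concentration for 48 hours in 96-well plates; a percent growth value below 10 was scored as active.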 Active and inactive are the calls of the source.

The assay concerns MDA-MB-435 melanoma. The assay is described as follows: NCI-60 one-dose screen, 48 h (100 = growth as untreated, 0 = no growth, -100 = all killed). Conditions: 10 µM unless noted.
For `COc1c(F)ccc(C(=O)Nc2ccc3nc(NC(=O)C4CCCN(S(=O)(=O)C5CC5)C4)sc3c2)c1F` (stereo not drawn), the growth is 39.5% (inactive).
For the compound `CCOC(=O)C1=C(N)N(c2ccccc2)C2=C(C(=O)CC(C)(C)C2)C1c1ccc(N2CCOCC2)cc1` (stereo not drawn), the growth was 104% (inactive).
With `OCC1(CCCc2ccccc2)CCCN(c2nccc3ccccc23)C1` (stereo not drawn), the growth was 41.2% (inactive).
With `COc1ccc(/C=N/NC(=O)Cn2nc(Cc3ccc(OC)cc3)c3onc(C)c3c2=O)cc1` the figure was 62% (inactive); with `O=[N+]([O-])c1ccc(/C=C/c2nc3ccccc3n3c(=S)[nH]nc23)cc1`, 82.8% (inactive); with `COC(=O)/C=C/c1cccc2c1C(=O)NC(C)(c1cc3ccccc3oc1=O)N2` (stereo not drawn), 78.2% (inactive).
As for `CCN(CC)c1ccc(/C=N/Nc2nc(-c3ccc(Br)cc3)cs2)c(O)c1`, the figure is 64.5% (inactive); as for `O=C(c1ccccc1)C(c1c[nH]c2ccccc12)c1c[nH]c2ccccc12`, 36.8% (inactive); as for `CC1(C)CC[C@]2(C(=O)Nc3ccc(Br)cc3)CC[C@]3(C)C(=CCC4[C@@]5(C)C[C@@H](O)[C@H](O)[C@@](C)(CO)C5CC[C@]43C)C2C1` (stereo partly drawn), 3.33% (active).
As for `CC(/C=C1\SC(=S)N(CCCC(=O)NC(CC(C)C)C(=O)O)C1=O)=C\c1ccccc1` (stereo not drawn), the figure is 94.8% (inactive); as for `Cn1cc(-c2cc(N)n3nc(-c4cn(C)c5ccccc45)cc3n2)c2cc(Br)ccc21`, -72.6% (active).
As for `Cc1ccc(NCC(=O)Cn2cc(COc3ccc(C=Nc4cnc5ccccc5c4)cc3)nn2)cc1`, the growth is 113% (inactive).
As for `Cc1ccc([C@H]2C(C(=O)c3ccc(Cl)cc3)C3(N[C@@H]2c2ccccc2)C(=O)Nc2ccc(Cl)cc23)cc1` (stereo partly drawn), the figure is 64.3% (inactive).
